Results on 37 molecules are retold here after PubChem BioAssay AID488789 (Broad Institute, 2010).

Entries with a potency or affinity are not part of this list. Results filed as inconclusive are left out. The source made the active and inactive calls.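 The calls were made as follows: active = samples whose fitted half-maximal inhibition concentration is no more than ten times the top valid dose tested; inconclusive = flat response between -70 and -30, or invalid curve fit; inactive = flat within 30 of zero, potency above limit, or signal rising.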

Chain of Trypsin (Sus scrofa) (P00761 whole entry, looked up): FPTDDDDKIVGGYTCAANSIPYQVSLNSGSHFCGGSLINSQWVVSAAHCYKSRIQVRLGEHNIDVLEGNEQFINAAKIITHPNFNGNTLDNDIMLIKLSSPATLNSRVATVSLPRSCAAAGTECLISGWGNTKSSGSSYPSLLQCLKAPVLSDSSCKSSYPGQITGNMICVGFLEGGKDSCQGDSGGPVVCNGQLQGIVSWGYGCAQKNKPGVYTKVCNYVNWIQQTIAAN

This experiment addresses Trypsin (Sus scrofa) (UniProt P00761). As to the kind of experiment: trypsin protease activity blockade – biochemical, quenched peptide fluorescence, cherry-pick, selectivity assay for Rce1 protease inhibitor project, dose response (AID 488789).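 Also: more negative means stronger trypsin inhibition.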 As to conditions: porcine trypsin, quenched peptide cleavage fluorescence; series mostly up to 10 µM; activity change, negative = inhibition: at the top concentration.
`Cc1ccc(NC(=O)CCc2ccc(S(=O)(=O)NC3CCCCC3)cc2)cc1`: the “activity change, negative = inhibition” value is 8.43% (inactive). For `COC(=O)c1sccc1NC(=O)CSc1nnnn1-c1ccccc1C` the value was 4.34% (inactive). As to `CCN(CC)CCNC(=O)c1[nH]c2ccc(OCc3ccccc3)cc2c1C`, the “activity change, negative = inhibition” value is -5.39% (inactive). For `Cc1ccc(-c2nc(SCC(=O)N(C)C3CCS(=O)(=O)C3)[nH]c2-c2ccc(C)cc2)cc1` (configuration not stated) the value was -6.71% (inactive); for `CN(C)CCN(C(=O)c1ccc2ccccc2c1)c1nc2ccc(F)cc2s1`, 2.44% (inactive); for `CC(C)c1c(C(=O)N/N=C/c2ccsc2)nnn1-c1nonc1N`, 22.4% (inactive). For `CCCCN(C)CCNC(=O)c1cc2c(-c3cccc(OC)c3)nn(C)c2s1` the value was -9.5% (inactive); for `COc1ccc(Cc2nc3ccc(C(=O)N4CCCC4)cc3o2)cc1`, 15.7% (inactive); for `COc1cc(-c2nc3ccccn3c2/N=C/c2cccc(OC)c2O)ccc1O`, 1.16% (inactive). Regarding `COc1ccc(-c2cc(C(=O)N3CCN(c4ccccc4)CC3)c3ccccc3n2)cc1`, the “activity change, negative = inhibition” value is -3.79% (inactive).

As to `CCC1(c2ccccc2)NC(=O)N(CC(=O)Nc2ccc3c(C)cc(=O)oc3c2)C1=O` (configuration not stated), the “activity change, negative = inhibition” value was 9.62% (inactive). Consider `O=C(Cn1c2ccccc2c(=O)c2ccccc21)Nc1ccccc1F`, for which the “activity change, negative = inhibition” value was -4.99% (inactive). The figure for `CC(/C=N\NC(=O)CN1CCN(S(=O)(=O)c2ccc(C)cc2)CC1)=C\c1ccccc1` is 7.87% (inactive). The figure for `CN(C)CCN(C(=O)c1ccc2ccccc2c1)c1nc2ccc(Br)cc2s1` is 6.49% (inactive); for `OC1CCN(C(c2ccc3ncccc3c2)c2nnnn2C2CCCCC2)CC1` (configuration not stated) it is -1.46% (inactive). The figure for `O=C(CCNS(=O)(=O)c1ccc2[nH]c(=O)oc2c1)NCc1ccccc1` is 8.03% (inactive); for `CC(=O)NN1C(=O)c2ccccc2NC1c1ccccc1` (configuration not stated) it is 5.62% (inactive). Consider `CCN(Cc1ccccc1)S(=O)(=O)c1ccc(C(=O)N(CCCN(C)C)c2nc3cc(C)cc(C)c3s2)cc1`, for which the “activity change, negative = inhibition” value is 1.82% (inactive). For `O=C(c1cn(-c2ccccc2)nc1-c1cccs1)N1CCN(c2ccccc2)CC1` the value was 27.7% (inactive); for `O=C(CN1CCC(NC(=O)c2ccc(Br)cc2)CC1)NCc1cccs1`, 5.08% (inactive). Turning to `O=S(=O)(c1ccc(-c2csc(Nc3ccc(F)cc3)n2)cc1)N1CCCC1`, the “activity change, negative = inhibition” value was -4.3% (inactive).

With `O=C1CN(C(=O)NCC(=O)N2CCCC2)c2ccccc2N1`, the “activity change, negative = inhibition” value is 0.151% (inactive). For `C=C(C)C1(O)OC(=O)C=C1OC` (configuration not stated), the “activity change, negative = inhibition” value is 12.6% (inactive). The figure for `CCOC(=O)c1cc(-c2ccccc2)sc1NC(=O)C(C)Sc1nnnn1C` (configuration not stated) is 7.62% (inactive). Consider `CCn1c(C)nc2c(=O)oc3ccccc3c21`, for which the “activity change, negative = inhibition” value is 2.76% (inactive).

As to `COc1cccc(CNc2nc3nc(C)cc(C)n3n2)c1`, the “activity change, negative = inhibition” value is -0.687% (inactive). For `Cn1c(=O)c(C(=O)NCCO)c(O)c2ccccc21`, the “activity change, negative = inhibition” value is -1.13% (inactive).

`O=C(c1cn(-c2ccccc2)nc1-c1cccs1)N1CCN(c2ccccn2)CC1`: the “activity change, negative = inhibition” value is -4.36% (inactive).

In the case of `CSc1ccc(C(=O)C2CCCN(C(=O)c3cccnc3SC)C2)cc1` (configuration not stated), the “activity change, negative = inhibition” value was 2.24% (inactive). As to `CCOc1cc(CNC2CCCC2)ccc1OCc1ccccc1Cl`, the “activity change, negative = inhibition” value was 12.6% (inactive). On to `CCc1ccc(Nc2n[n+](-c3ccccc3)c(/C=C/c3ccccc3)s2)cc1`, for which the “activity change, negative = inhibition” value is 7.2% (inactive).

On to `CC(C)[C@H](NC(=O)OCc1ccccc1)C(=O)OCC(=O)Nc1c(F)cccc1F`, for which the “activity change, negative = inhibition” value is -4.5% (inactive).

On to `O=C1CN(S(=O)(=O)c2ccc([N+](=O)[O-])cc2)CC(=O)N1`, for which the “activity change, negative = inhibition” value is 10.3% (inactive).

Turning to `COc1ccc(Br)cc1C(=O)Nc1cc(C)cc(C)c1`, the “activity change, negative = inhibition” value was 13.5% (inactive). For `CC1CCN(Cc2c(C(=O)N/N=C/c3cccc(C(F)(F)F)c3)nnn2-c2nonc2N)CC1` the value was 4.51% (inactive). On to `CCCOc1ccc(-c2c(C(=O)N/N=C/c3cccs3)nnn2-c2nonc2N)cc1`, for which the “activity change, negative = inhibition” value was 21.4% (inactive). As to `COC(C/C=C/[C@@H](O)[C@H](C)OCc1ccccc1)OC`, the “activity change, negative = inhibition” value was 23% (inactive).
